SW480 rereplic: induces DNA re-replication in SW480 colon adenocarcinoma cells. SW480 DNA re-replication, Hoechst DNA content imaging, 48 h. Potency, µM (series often up to 46.1 µM), for inactives: at the top dose re-replication activation, actives largely listed as activators. hit rate 1.8% among 340,000. AID 624297; note: % of control where 0% means no effect; nearly all actives have a fitted effect of over 55% in size
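Readout is total intensity of Hoechst-stained nuclei, excited at 405 nm and collected at 500-530 nm. Compound treatment lasted 48 hr at 37 C in 5% CO2 before staining.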
MCF10A rerep: induces DNA re-replication in MCF 10a normal breast cells; hit rate 2.9% among 350,000; MCF 10A DNA re-replication, Hoechst nuclear intensity, 48 h; AID 624296; Potency, µM (series often up to 46.1 µM), without a hit: top-dose activity, positive = re-replication, actives largely listed as activators; note: % of control where 0% means no effect; nearly all actives have a fitted effect of over 50% in size
KB-V1 MDR tox: KB-V1 MDR subline cytotoxicity; Potency, µM (top dose mostly 46.1 µM), hits mostly cytotoxic; KB-V1 MDR cells viability, CellTiter-Glo, 72 h; hit rate 3.4% among 400,000; note: % is set by controls: 0 for no effect and ±100 for the full control effect; nearly all actives have a fitted effect of over 60% in size
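Cells of the MDR subline KB-V1 are plated, dosed with compound at multiple concentrations, and incubated 72 h at 37 degrees C; CellTiter-Glo is then added and luminescence read after 10 min.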
KB-3-1 cytotox: KB-3-1 parental cell cytotoxicity | KB-3-1 viability, CellTiter-Glo ATP luminescence, 72 h | Potency, µM (highest dose often 46.1 µM), hits mostly cytotoxic | hit rate 1.4% among 400,000; note: % is set by controls: 0 for no effect and ±100 for the full control effect; nearly all actives have a fitted effect of over 60% in size
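KB-3-1 parental drug-naive adenocarcinoma cells in DMEM/10% FBS, incubated 72 h at 37 C with pin-transferred compounds across a concentration series. Viability by CellTiter-Glo luminescence; concentration-response curves fitted after normalization.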
HT1080 IDH1KD tx: kills HT-1080 cells with IDH1 knockdown. hit rate 2% among 360,000. HT-1080 IDH1 knockdown viability, ATP luminescence, 48 h. Potency, µM (top dose mostly 46.1 µM), for inactives: at the highest dose activity, negative = toxicity, actives largely listed as cytotoxic;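 note: 0% = DMSO wells and -100% = cell-free medium wells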
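Assay cells: HT-1080 with IDH1 knockdown, 750 per well, RPMI/5% FBS. Exposure: 48 h at 37 °C following 2 h pre-incubation. Read: CellTiter-Glo luminescence; fitted concentration-response, curve class assigned.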
HT1080NT lethal: kills 2HG-producing HT-1080-NT fibrosarcoma cells; HT-1080-NT fibrosarcoma viability, CellTiter-Glo ATP luminescence, 48 h; Potency, µM (series often up to 46.1 µM), for the others: at the top dose activity, negative = less viability, most hits filed as cytotoxic; hit rate 1.6% among 360,000;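 note: NT is the 2HG producing partner of a matched IDH1 knockdown line; 0% = DMSO-treated cells and -100% = media-only wells without cells; nearly all actives have a fitted effect of over 55% in size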
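750 cells/well, RPMI + 5% FBS; 2 h settle, compound pin-transfer, 48 h at 37 degrees C. CellTiter-Glo 10 min RT, luminescence. Normalized to DMSO and media-only wells.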
Starred values were filed as active, the others as inactive; i = inactive; ? = inconclusive; nt = not tested or not shown; [ ] = another dose, or the depositor's remark. This is a sample that favours compounds with a hit; in the whole collection about 7.9% have one here. Calls come from the whole dose curve; as a rule, active = well fitted curve in the direction sought with a large enough effect; inconclusive = small, poorly fitted or top-dose-only effect, or another doubt; inactive = no such curve, though single readings can be large; an effect the other way counts as inactive or inconclusive. Potency is the fitted concentration of half-maximal effect.

SMILES	SW480 rereplic	MCF10A rerep	KB-V1 MDR tox	KB-3-1 cytotox	HT1080 IDH1KD tx	HT1080NT lethal
O=C(COc1ccccc1)N(Cc1nnc(-c2ccccc2Cl)o1)C1CC1	-1%	3%	i	i	1%	-4%
CCOC(=O)c1ccc(NC(=O)CN2C(=O)NC3(CCCCCCC3)C2=O)cc1	?	?	i	7.3µM*	?	?
Cc1ccccc1OCC(=O)Nc1ccc(C)c(S(=O)(=O)N2CCCCCC2)c1	-5%	16%	12µM*	i	3%	1%
O=S(=O)(Nc1ccc(S(=O)(=O)N2CCOCC2)cc1)c1ccc(Br)cc1	-5%	?	i	i	7%	0%
COc1cccc(C(=O)Nc2ccc(C(=O)c3ccncc3)cc2)c1	-7%	13%	?	i	-26%	?
O=C(CC(SCCO)c1ccc(F)cc1)c1ccco1 (stereo not given)	?	21µM*	i	i	8%	1%
C=CC(=O)Nc1cccc(CN2C(=O)N(c3cc(OC)cc(OC)c3)Cc3cnc(NCCCCN(CC)CC)nc32)c1	1%	?	i	i	1%	-14%
Cc1ccc(NC(=O)CSc2nnc3scc(-c4ccccc4)n23)cc1	nt	nt	i	i	nt	nt
O=C(CCNS(=O)(=O)c1cccc2nonc12)N1CCN(c2cccc(Cl)c2)CC1	?	-3%	10µM*	i	-8%	-11%
CCOCCCn1c(SCC(=O)Nc2ccccc2)nc2ccccc2c1=O	-6%	-4%	i	i	-1%	-12%
NCc1csc(Nc2ccc(C(=O)c3ccccc3)cc2)n1	nt	nt	?	5.8µM*	?	?
CC(NCCc1ccc(S(N)(=O)=O)cc1)C(=O)NCCc1ccc(F)cc1 (stereo not given)	-7%	4%	i	i	0%	0%
CCc1nc(SCC(=O)Nc2ccc3c(c2)OCCO3)c2oc3ccccc3c2n1	1%	23µM*	21µM*	?	0%	2%
O=C1CSC2(C(=O)N(Cc3ccccc3)c3ccccc32)N1c1ccc(Cl)cc1 (stereo not given)	nt	nt	i	?	nt	nt
O=C(Cc1ccccc1F)NC1CCCN(Cc2ccc(Cl)cc2)C1 (stereo not given)	?	?	i	i	-4%	-9%
CC(=O)Nc1cc(C(=O)N(C)Cc2ccco2)ccc1Sc1ccc(Cl)cc1	-34%	?	2.9µM*	i	-10%	-2%
CCn1c2ccccc2c2nc3ccccc3nc21	14%	13µM*	i	i	-17%	-17%
CCOCCCn1c(=N)c(C(=O)NCCN2CCOCC2)cc2c(=O)n3cccc(C)c3nc21	3%	2.9µM*	i	i	-6%	-10%
CCCCCNC(=O)CCCCCn1c(=O)[nH]c2ccsc2c1=O	nt	nt	?	i	nt	nt
Cc1nn(C)cc1/C=N/NC(=S)Nc1ccccc1	1.6µM*	12%	?	i	6%	16%
Cc1ccc(-c2cc(C(=O)N/N=C/c3ccccc3O)n[nH]2)o1	3.3µM*	18µM*	?	?	?	?
Cc1ccc2c(c1)CCC2=O	nt	nt	i	i	nt	nt
CN(C)/C=N/c1ncc(C(=O)c2ccc(-c3ccccc3)cc2)s1	12%	9.2µM*	12µM*	i	-26%	-23%
Cc1cccc(-n2nnnc2S(C)(=O)=O)c1	nt	nt	?	i	nt	nt
Cc1nn(Cc2ccccc2Cl)c(C)c1NC(=O)c1noc2c1CCCCC2	6%	?	i	?	10µM*	-7%
SMILES	SW480 rereplic	MCF10A rerep	KB-V1 MDR tox	KB-3-1 cytotox	HT1080 IDH1KD tx	HT1080NT lethal
CCCC1=Nc2cc(C(=O)NCCc3ccc(OC)cc3OC)ccc2Sc2ccccc21	nt	nt	i	?	nt	nt
COc1ccc2cc(Br)ccc2c1CC(=O)NC(C)C	4%	-32%	?	i	10%	4%
Cc1ccc(OCC(=O)Nc2ccccc2Sc2ccccc2)c([N+](=O)[O-])n1	2%	-7%	18µM*	i	0%	-15%
O=C1OC(Nc2nc(-c3ccc(F)cc3)cs2)c2ccccc21 (stereo not given)	26µM*	21µM*	?	i	23µM*	?
CCOC(=O)CNC(=S)N(Cc1cccs1)C1CCCCC1	-41%	-1%	7.3µM*	i	15%	5%
COc1ccc(-c2oc3ccc(N4CCOCC4)cc3c2C#CCO)cc1	?	18µM*	?	?	?	?
COc1cccc(C=NNC(=O)c2ccncc2)c1O	?	?	i	21µM*	1.5µM*	?
CCOC(=O)C1CCCN(S(=O)(=O)CCNC(=O)c2ccc3c(c2)OCO3)C1 (stereo not given)	0%	-1%	i	i	4%	3%
COc1ccc(C(=O)O/N=C/c2c(C(F)(F)F)nn(C)c2SCc2ccccc2Cl)cc1	?	?	?	7.3µM*	-25%	-18%
COc1ccc(CCn2c(=N)c(C(=O)NCC3CCCO3)cc3c(=O)n4cccc(C)c4nc32)cc1 (stereo not given)	5.8µM*	2.9µM*	?	?	-2%	2%
NC(COCc1ccccc1)c1csc(Nc2ccc(C(=O)c3ccccc3)cc2)n1 (stereo not given)	nt	nt	i	i	?	18µM*
Cc1ccc(C(=O)NNc2ncnc3c2cnn3C)cc1	-52%	-1%	i	i	1%	15%
Cc1cc(-c2ccc(C(C)C)c(S(=O)(=O)N3CCN(c4ccccn4)CC3)c2)on1	?	4.1µM*	?	?	-2%	2%
CCOC(=O)CN(C(=O)Cn1nnc(-c2ccc(C)cc2)n1)C(CC)C(=O)NC1CCCC1 (stereo not given)	1%	1%	4.1µM*	i	-22%	-19%
CC(=O)c1cccc(OC(=O)Oc2cccc(C(C)=O)c2)c1	5%	?	i	i	-10%	-7%
COc1ccc(CCNC(=O)Cc2ccccc2)cc1OC	?	-16%	i	i	7%	-4%
CC1(C)CCC[C@]2(C)[C@H]3Cc4cc(O)ccc4O[C@]3(C)CC[C@@H]12	10%	12µM*	i	i	?	?

Compound activity from PubChem.
